Our source for the outcome, Potency and activation values is PubChem BioAssay (NCATS).

Assay [1] can be described thus: Validation of Assay for Modulators of Lamin A Splicing (AID 1459; active = well fitted curve in the direction sought with a large enough effect in the signal ratio; the % refers to the signal ratio;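 also: cells exposed to compound for two days before reading; 0% is about no effect; ratio rise marks activators and ratio drop marks inhibitors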). As to conditions: Lamin A splicing dual RFP/GFP fluorescence reporter; series mostly up to 9.22 µM. The method in brief: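 Splicing correction is reported by an EGFP-containing lamin A minigene in stably transfected S3 HeLa cells, while DsRed2 controls for viability and nonspecific signal. Cells are exposed to compounds for 48 hrs before the GFP over RFP ratio is taken.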

In assay [2] the target is DNA repair nuclease/redox regulator APEX1 (Homo sapiens) (UniProt P27695). Nature of the assay: qHTS Validation Assay for Inhibitors of the Human Apurinic/apyrimidinic Endonuclease 1 (APE1) (AID 1705; also: potency is read from the fitted curve at half-maximal effect). Conditions: purified APE1 endonuclease activity, fluorescence, titration; series mostly up to 57.1 µM. The gist of the method: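 Endonuclease activity of human APE1 is followed as dequenching when the enzyme incises a tetrahydrofuran abasic site in a short duplex labelled 5'-TAMRA/3'-BHQ-2 (50 nM final), after 15 min enzyme–compound preincubation at room temperature.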
DNA repair nuclease/redox regulator APEX1 (Homo sapiens), sequence (P27695 whole entry, looked up): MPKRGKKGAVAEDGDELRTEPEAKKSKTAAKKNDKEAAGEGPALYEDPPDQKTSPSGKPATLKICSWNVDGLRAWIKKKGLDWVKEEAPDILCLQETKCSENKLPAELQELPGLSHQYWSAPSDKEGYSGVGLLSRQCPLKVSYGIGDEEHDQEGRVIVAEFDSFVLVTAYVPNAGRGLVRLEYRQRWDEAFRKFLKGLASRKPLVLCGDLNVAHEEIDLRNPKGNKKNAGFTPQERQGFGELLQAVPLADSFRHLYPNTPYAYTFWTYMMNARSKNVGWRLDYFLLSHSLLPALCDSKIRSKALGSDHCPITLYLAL

The nature of assay [3]: Counterscreen for APE1 Inhibitors: Fluorescent Dye Displacement Validation Assay (AID 1707).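 Also: plate controls were ThO with dsDNA and no compound for no effect and ThO without dsDNA for full effect.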 As to conditions: fluorescent dye displacement from DNA; series mostly up to 57.1 µM. The method in brief:
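Reaction mixture of 250 nM Thiazole Orange and 50 nM double-stranded abasic-site DNA was dispensed, compounds were pin-transferred, and fluorescence was read at endpoint (480 nm ex, 540 nm em). Reduced fluorescence indicated dye displacement by DNA binding.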
On the technique in general: The purpose of a counterscreen is to sort out artefacts and off-target activity.

Assay [4] in a line: qHTS for differential inhibitors of proliferation of Plasmodium falciparum line GB4 (AID 1816).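 Also: parasite growth measured after 72 h incubation; 0% = vehicle DMSO and -100% = reference inhibitor.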 Conditions: Potency: Plasmodium falciparum GB4 proliferation inhibition; series mostly up to 28.7 µM.
Assay [5] can be described thus: qHTS for differential inhibitors of proliferation of Plasmodium falciparum line 3D7 (AID 1876). Also: potency is read from the fitted curve at half-maximal effect. Conditions: P. falciparum 3D7 proliferation inhibition; series mostly up to 28.7 µM.
The nature of assay [6]: qHTS for differential inhibitors of proliferation of Plasmodium falciparum line D10 (AID 1877).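 Also: parasites grown with compound for 72 h before DNA staining; plate controls were vehicle wells for no effect and reference inhibitor wells for full effect.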 As to conditions: series mostly up to 28.7 µM. A general note: qHTS replaces the single test concentration by a dilution series.
The nature of assay [7]: qHTS for differential inhibitors of proliferation of Plasmodium falciparum line HB3 (AID 1886).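 Also: parasites grown with compound for 72 h before SYBR Green readout; plate controls were vehicle for no effect and reference inhibitor for full effect.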 As to conditions: Potency: Plasmodium falciparum HB3 proliferation inhibition; series mostly up to 28.7 µM.
Assay [8] addresses ATP-dependent DNA helicase Q1 (Homo sapiens) (UniProt P46063). The experiment in a line: qHTS Validation Assay for Inhibitors of RecQ-Like Dna Helicase 1 (RECQ1) (AID 2353).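 Also: plate controls were DMSO vehicle for no effect and enzyme-free control for full effect.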 Conditions: recombinant RECQ1 helicase DNA unwinding assay; series mostly up to 25.6 µM. The method in brief:
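RECQ1T1 50 nM; forked duplex (20 bp + 30-nt ss tails) 200 nM, ATP 2 mM final; pH 8.0, 2 mM MgCl2, 2.5 ug/ml poly(dI-dC); 15 min compound preincubation; discontinuous kinetic read over 2 h at RT.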

Assay [9] in a line: Validation screen for small molecules that induce DNA re-replication in MCF 10A normal breast cells (AID 463097). Also: 0% is about no effect; nearly all actives have a fitted effect of over 60% in size. Conditions: MCF 10A cells, DNA re-replication phenotype imaging; series mostly up to 46.1 µM. The method in brief:
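DNA re-replication was detected as a rise in nuclei with elevated Hoechst fluorescence after a 48 hr compound exposure of MCF 10A cells at 37 C.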

Assay [10] can be described thus: Quantitative high throughput screen for delayed death inhibitors of the malarial parasite plastid, 96 hour incubation (AID 488745). Also: nearly all actives have a fitted effect of over 70% in size. Also: potency is read from the fitted curve at half-maximal effect. Conditions: Plasmodium falciparum growth; series mostly up to 28.7 µM. The gist of the method:
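Readout is firefly luciferase luminescence from an integrated reporter in P. falciparum; lower signal marks inhibited growth. Cultures at 2% hematocrit and 0.1% parasitemia were treated with compound across two generations (96 h, 37 C, 5% CO2).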

Assay [11] has as its target Transient receptor potential cation channel subfamily V member 1 (Homo sapiens) (UniProt Q8NER1). The experiment in a line: HTS Assay for Compounds that Act as Enhancers of the Vanilloid Receptor 1 (AID 488979). Also: 0% is about no effect. As to conditions: TRPV1-expressing cells, enhancer of channel activity, stimulated with capsaicin at EC20; series mostly up to 41.7 µM. The gist of the method: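 TRPV1-expressing cells loaded with Fluo-8 calcium dye; compounds added and calcium influx read kinetically for 3 min (agonist phase), then capsaicin at EC20 added and read 2 min more for enhancement. Fluorescence ex 480/em 520 nm.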

Assay [12] concerns the target Thyrotropin receptor (Homo sapiens) (UniProt P16473). Nature of the assay: qHTS Assay for Antagonists of the Thyroid Stimulating Hormone Receptor (AID 488980). Also: 0% is about no effect. Conditions: TSHR-expressing cells, cAMP antagonist read-out; series mostly up to 57.5 µM. The gist of the method: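 Cells expressing human TSHR (HEK293) are dispensed in HBSS/HEPES containing 70 uM RO 20-1724, compound is added, then TSH at EC80 (4 nM final). Antibody in lysis buffer follows, 30 minutes at room temperature before HTRF detection.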

In assay [13] the target is Thyrotropin-releasing hormone receptor (Homo sapiens) (UniProt P34981). Nature of the assay: qHTS for Small Molecule Agonists and Allosteric Enhancers of Human TRH Receptor: Validation Screen for Agonists (AID 493127;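 active = calcium activation more than 3 SD above the typical response in the agonist read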;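 also: intracellular calcium rise by fluo-8 fluorescence before TRH EC20 addition; 0% is about no effect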). Conditions: TRH receptor agonist cell assay; at 2 µM; active compounds read high. The method in brief: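 Compounds are added by online pintool to dye-loaded TRHR cells while fluorescence is recorded every second. A rise in calcium signal during the agonist read marks activation; a later 10 nM TRH addition (EC20) serves the separate enhancer mode.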
Thyrotropin-releasing hormone receptor (Homo sapiens), sequence (P34981 whole entry, looked up): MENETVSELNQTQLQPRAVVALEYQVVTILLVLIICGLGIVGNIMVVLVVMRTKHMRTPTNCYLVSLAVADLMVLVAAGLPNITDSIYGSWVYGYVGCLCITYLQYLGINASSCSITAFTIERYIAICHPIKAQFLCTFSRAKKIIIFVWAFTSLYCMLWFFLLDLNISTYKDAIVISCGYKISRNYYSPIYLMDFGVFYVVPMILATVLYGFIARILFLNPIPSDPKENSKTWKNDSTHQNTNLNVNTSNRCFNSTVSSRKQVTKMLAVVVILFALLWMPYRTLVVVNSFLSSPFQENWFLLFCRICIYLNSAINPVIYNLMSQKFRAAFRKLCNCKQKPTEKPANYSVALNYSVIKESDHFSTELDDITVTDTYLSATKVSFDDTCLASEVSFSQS

Assay [14] concerns the target Galactokinase (Homo sapiens) (UniProt P51570). Nature of the assay: qHTS Validation Assay for Inhibitors of Human Galactokinase (GALK) (AID 493189). Also: 0% is about no effect. Conditions: purified human GALK enzyme activity, qHTS 7-point titration; series mostly up to 57.5 µM. The gist of the method: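 Compounds were pin-transferred into ATP buffer, then GALK-galactose mix was added (final 5 nM enzyme, 100 uM galactose, 35 uM ATP). After 1 h at room temperature, remaining ATP was measured luminescently.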

The nature of assay [15]: Validation screen for small molecules that induce DNA re-replication in SW480 colon adenocarcinoma cells (AID 504364). Also: 0% is about no effect. As to conditions: DNA re-replication phenotype (high-content imaging); series mostly up to 46.1 µM. The method in brief:
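Image-based qHTS: compounds were incubated with SW480 cells for 48 hr, nuclei stained with Hoechst, and per-nucleus fluorescence intensity scanned to flag cells with excess DNA content.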

The nature of assay [16]: Quantitative high throughput screen for delayed death inhibitors of the malarial parasite plastid, 48 hour incubation (AID 488752). Also: nearly all actives have a fitted effect of over 65% in size. Also: potency is read from the fitted curve at half-maximal effect. Conditions: Plasmodium falciparum growth; series mostly up to 28.7 µM. The method in brief:
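First, compound was pinned into RPMI 1640 medium containing 0.5% Albumax. Next, reporter-parasite-infected erythrocytes were added to 2% hematocrit and 0.1% parasitemia. After 48 h at 37 C under 5% CO2, luciferase detection reagent was added and luminescence read.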

Values without a mark were called inactive. Inconclusive results are not listed. Activity calls are given as the source filed them. Unless noted, calls follow the shape of the dose curve; as a rule, active = well fitted curve in the direction sought with a large enough effect; inconclusive = small, poorly fitted or top-dose-only effect, or another doubt; inactive = no such curve, though single readings can be large; an effect the other way counts as inactive or inconclusive.

ATP-dependent DNA helicase Q1 (Homo sapiens), sequence (P46063 whole entry, looked up): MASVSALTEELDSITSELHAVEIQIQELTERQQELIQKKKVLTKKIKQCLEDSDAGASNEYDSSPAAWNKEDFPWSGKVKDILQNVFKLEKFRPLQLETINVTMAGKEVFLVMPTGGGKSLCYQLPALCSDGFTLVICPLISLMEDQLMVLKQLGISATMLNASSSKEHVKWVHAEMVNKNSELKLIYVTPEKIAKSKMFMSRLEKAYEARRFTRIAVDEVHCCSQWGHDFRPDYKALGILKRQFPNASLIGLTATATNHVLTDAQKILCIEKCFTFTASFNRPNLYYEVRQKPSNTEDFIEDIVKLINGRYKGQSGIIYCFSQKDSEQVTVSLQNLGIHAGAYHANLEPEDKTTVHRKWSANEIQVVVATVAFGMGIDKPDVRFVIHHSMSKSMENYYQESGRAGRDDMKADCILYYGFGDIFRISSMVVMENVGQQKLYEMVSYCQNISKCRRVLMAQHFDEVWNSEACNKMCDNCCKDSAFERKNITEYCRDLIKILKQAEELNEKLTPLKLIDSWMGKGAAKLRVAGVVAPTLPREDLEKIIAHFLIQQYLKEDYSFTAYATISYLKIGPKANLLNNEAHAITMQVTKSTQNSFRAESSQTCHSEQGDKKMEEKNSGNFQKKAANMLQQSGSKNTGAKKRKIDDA
Transient receptor potential cation channel subfamily V member 1 (Homo sapiens), sequence (Q8NER1 whole entry, looked up): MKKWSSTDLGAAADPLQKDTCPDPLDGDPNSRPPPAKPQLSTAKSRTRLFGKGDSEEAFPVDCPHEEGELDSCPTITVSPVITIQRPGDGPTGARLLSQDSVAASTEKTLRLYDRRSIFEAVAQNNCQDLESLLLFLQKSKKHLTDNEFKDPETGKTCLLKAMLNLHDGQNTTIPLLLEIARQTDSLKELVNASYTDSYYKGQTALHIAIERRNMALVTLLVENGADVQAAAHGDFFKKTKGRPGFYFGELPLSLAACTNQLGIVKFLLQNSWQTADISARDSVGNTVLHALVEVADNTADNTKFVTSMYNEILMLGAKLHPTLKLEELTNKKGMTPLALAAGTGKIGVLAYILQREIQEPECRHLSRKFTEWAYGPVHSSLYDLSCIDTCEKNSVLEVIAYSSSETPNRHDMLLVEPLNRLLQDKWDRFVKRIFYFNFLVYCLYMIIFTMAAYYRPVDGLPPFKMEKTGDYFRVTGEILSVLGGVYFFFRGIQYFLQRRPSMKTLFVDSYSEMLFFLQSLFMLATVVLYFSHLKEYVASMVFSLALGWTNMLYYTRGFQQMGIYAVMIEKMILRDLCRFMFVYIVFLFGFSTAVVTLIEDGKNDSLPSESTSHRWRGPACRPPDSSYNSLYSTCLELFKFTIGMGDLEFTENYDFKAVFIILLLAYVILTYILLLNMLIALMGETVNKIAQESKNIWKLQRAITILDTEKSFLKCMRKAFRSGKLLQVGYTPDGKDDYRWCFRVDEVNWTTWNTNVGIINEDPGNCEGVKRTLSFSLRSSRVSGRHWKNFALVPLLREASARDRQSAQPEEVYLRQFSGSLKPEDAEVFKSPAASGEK
Galactokinase (Homo sapiens), sequence (P51570 whole entry, looked up): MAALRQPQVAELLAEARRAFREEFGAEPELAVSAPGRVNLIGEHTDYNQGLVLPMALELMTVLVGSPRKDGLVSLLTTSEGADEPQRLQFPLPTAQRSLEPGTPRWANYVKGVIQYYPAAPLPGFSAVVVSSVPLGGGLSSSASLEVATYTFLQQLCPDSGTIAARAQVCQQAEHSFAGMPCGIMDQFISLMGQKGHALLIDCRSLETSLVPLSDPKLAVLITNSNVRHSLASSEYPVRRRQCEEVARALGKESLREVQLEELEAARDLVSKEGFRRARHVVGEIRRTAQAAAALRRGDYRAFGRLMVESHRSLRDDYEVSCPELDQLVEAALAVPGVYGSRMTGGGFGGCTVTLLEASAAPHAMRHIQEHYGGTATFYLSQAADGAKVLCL
Thyrotropin receptor (Homo sapiens), sequence (P16473 whole entry, looked up): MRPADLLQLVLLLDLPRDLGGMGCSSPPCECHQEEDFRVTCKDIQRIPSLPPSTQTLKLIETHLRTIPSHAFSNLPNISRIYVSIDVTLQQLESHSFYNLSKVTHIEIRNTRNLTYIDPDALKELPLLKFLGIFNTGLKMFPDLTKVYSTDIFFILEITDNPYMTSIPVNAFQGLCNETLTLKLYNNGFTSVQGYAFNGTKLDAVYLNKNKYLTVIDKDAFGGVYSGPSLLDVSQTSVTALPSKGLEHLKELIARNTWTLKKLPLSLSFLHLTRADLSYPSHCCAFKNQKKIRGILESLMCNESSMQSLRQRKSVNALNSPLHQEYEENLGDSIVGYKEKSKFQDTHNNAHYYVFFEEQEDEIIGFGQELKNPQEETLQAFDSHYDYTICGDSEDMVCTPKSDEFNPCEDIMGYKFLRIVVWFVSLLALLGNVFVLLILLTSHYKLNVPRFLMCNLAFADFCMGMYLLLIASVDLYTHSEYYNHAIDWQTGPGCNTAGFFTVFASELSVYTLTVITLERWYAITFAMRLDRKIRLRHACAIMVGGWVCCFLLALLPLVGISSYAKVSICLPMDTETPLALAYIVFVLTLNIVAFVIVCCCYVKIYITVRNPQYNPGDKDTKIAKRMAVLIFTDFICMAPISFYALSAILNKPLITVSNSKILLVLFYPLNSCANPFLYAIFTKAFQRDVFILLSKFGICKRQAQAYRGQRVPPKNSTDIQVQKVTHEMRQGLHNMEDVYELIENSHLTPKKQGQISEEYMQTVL

On to `C[C@H](Cc1ccccc1)Nc1ncnc2c1ncn2[C@@H]1O[C@H](CO)[C@H](O)[C@H]1O`, for which the result in assay [1], in assay [9], in assay [11], in assay [12], in assay [14] and in [15] was inactive. The Potency entry in assay [2], in assay [3], in assay [4], in [5], in assay [6] and in assay [7] was “inactive” in each case. Further, the Potency entry in assay [8] and in assay [10] was “inactive” in each case. Moreover, in assay [13], the activation was -2.69%.

For `CN(C)C1C(=O)C(C(N)=O)=C(O)[C@@]2(O)C(=O)C3=C(O)c4c(O)ccc(Cl)c4[C@@H](O)C3C[C@@H]12` (some centres undefined), the call in assay [1], in [11], in [12] and in assay [14] was inactive. Besides, the Potency result in assay [2], in assay [3] and in assay [8] was “inactive” each time. Besides, the Potency in [5] was 794 nM (active); in assay [10], 738 nM (active); in assay [16], 6570 nM (active). Also, the activation in [13] is 1.62%.

On to `CNCC[C@@H](Oc1ccc(C(F)(F)F)cc1)c1ccccc1`, for which the call in [1], in [12], in [14] and in assay [15] was inactive. In addition, the Potency result in assay [3] and in assay [8] was “inactive” each time. The activation in assay [13] is 18.7%.

As for `CN1C[C@H](C(=O)N[C@]2(C)O[C@@]3(O)C4CCCN4C(=O)[C@H](Cc4ccccc4)N3C2=O)C[C@@H]2c3cccc4[nH]cc(c34)C[C@H]21` (some centres undefined), the molecule was called inactive in assay [1], in [11], in assay [12], in assay [14] and in [15]. The Potency result in [2], in [3] and in assay [8] was “inactive” in each case. Also, the Potency in assay [10] is 2940 nM (active); in [16], 2330 nM (active). The activation in assay [13] is 0.625%.

Regarding `COc1ccc(CCNC[C@@H](O)c2ccc(O)cc2)cc1OC`, the call in [1], in assay [9], in assay [11], in [12], in assay [14] and in [15] was inactive. Besides, the Potency entry in assay [2], in assay [3], in [4], in assay [5], in assay [6] and in assay [7] was “inactive” in each case. Further, the Potency entry in assay [8], in assay [10] and in assay [16] was “inactive” each time.

With `NC(=S)c1ccc[n+]([C@@H]2O[C@@H](COP(=O)([O-])OP(=O)(O)OC[C@H]3O[C@@H](n4cnc5c(N)ncnc54)[C@H](OP(=O)(O)O)[C@H]3O)C(O)C2O)c1` (some centres undefined), the molecule was called inactive in [1], in assay [9], in assay [11], in assay [12], in [14] and in [15]. For the same molecule, the Potency result in assay [2], in assay [3], in assay [4], in [5], in assay [6] and in assay [7] was “inactive” in each case. Also, the Potency entry in assay [8], in [10] and in assay [16] was “inactive” in each case. Besides, in assay [13], the activation is -0.0625%.

In the case of `CCCC(=O)NCCc1c2n(c3ccc(OC)cc13)Cc1ccccc1-2`, the molecule was classed as inactive in [1], in assay [9], in assay [11], in assay [12], in assay [14] and in assay [15]. For the same molecule, the Potency result in assay [3], in assay [8] and in assay [10] was “inactive” each time. In [13], the activation was -7.06%.

On to `CNc1ncnc2c1ncn2[C@@H]1O[C@H](CO)[C@H](O)[C@H]1O`, for which the molecule was classed as inactive in assay [1], in assay [11], in assay [12], in assay [14] and in assay [15]. The Potency result in assay [2], in [3], in [4], in assay [5], in assay [6] and in assay [7] was “inactive” throughout. In addition, the Potency entry in assay [8] was “inactive”. In addition, in assay [13], the activation is 1.06%.

For the molecule `CCSC(N)=Nc1ccc(C(F)(F)F)cc1`, the molecule was called inactive in assay [1], in assay [9], in assay [11], in [12], in [14] and in assay [15]. Besides, the Potency result in assay [2], in assay [3], in assay [5], in assay [6], in assay [7] and in assay [8] was “inactive” throughout. The Potency result in [10] and in [16] was “inactive” each time. The activation in assay [13] is -5.5%.

As for `N[C@H](Cc1ccc(O)c(O)c1)C(=O)O`, the outcome in assay [1], in assay [9], in assay [11], in assay [12], in assay [14] and in assay [15] was inactive. The Potency in [2] was 10000 nM (active). The Potency entry in assay [3], in assay [4], in assay [5], in assay [6], in assay [7] and in [8] was “inactive” each time. In addition, the Potency entry in assay [10] and in assay [16] was “inactive” each time. Moreover, the activation in assay [13] is 0.688%.
